Reference: the supplement of paper PMC3334620
In all, about 33,000 sequences were measured (“E-score (-0.5 to 0.5)”: median about -0.012, highest 2% from about 0.29 on). The entries come from a sample that favours the highest values as a whole.

What follows are sequences tested against T1, Ybr033w (UniProt P38073) (assay: PBM E-score (8-mer binding enrichment) (E-score (-0.5 to 0.5)); higher = stronger / more preferred TF binding). Conditions: protein concentration: 200 nM; construct: GST-full length.
T1 sequence: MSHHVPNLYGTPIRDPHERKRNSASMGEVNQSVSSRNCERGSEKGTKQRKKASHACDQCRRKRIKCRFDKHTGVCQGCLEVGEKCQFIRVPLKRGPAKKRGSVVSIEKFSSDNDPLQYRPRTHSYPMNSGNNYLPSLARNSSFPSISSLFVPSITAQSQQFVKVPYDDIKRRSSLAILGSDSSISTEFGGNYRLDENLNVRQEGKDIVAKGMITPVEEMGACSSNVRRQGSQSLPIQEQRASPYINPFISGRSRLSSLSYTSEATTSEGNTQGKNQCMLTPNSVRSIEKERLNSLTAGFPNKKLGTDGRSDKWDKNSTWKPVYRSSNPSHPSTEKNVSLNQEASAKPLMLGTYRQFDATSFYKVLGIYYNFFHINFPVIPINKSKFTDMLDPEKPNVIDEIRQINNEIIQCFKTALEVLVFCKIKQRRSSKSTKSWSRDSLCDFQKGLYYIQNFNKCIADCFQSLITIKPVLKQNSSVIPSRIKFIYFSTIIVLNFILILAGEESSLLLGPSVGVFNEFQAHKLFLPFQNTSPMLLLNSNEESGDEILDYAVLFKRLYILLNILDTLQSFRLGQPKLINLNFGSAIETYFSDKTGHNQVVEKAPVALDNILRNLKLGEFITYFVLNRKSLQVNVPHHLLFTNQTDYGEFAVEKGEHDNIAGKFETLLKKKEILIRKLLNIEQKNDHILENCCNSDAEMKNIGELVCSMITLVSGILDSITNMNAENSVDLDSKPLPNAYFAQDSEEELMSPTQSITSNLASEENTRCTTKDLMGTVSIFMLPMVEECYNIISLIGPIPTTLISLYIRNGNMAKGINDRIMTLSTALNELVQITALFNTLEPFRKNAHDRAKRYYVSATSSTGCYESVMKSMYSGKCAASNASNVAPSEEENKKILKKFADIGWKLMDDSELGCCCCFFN
Protocol: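 Universal 'all 10-mer' protein binding microarrays (Agilent AMADID 015681) probed with GST-tagged S. cerevisiae TFs (full-length or DBD) made by in vitro transcription/translation (PURExpress), about 100-200 nM. Bound TF was detected with fluorescent anti-GST. Each ungapped 8-mer (which stands for itself and its reverse complement) is scored by the PBM enrichment score (E-score), a modified Wilcoxon-Mann-Whitney statistic from -0.5 to +0.5, computed with the Universal PBM Analysis Suite. Scale: above 0.35 generally sequence-specific binding.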

Sequence | PBM E-score
CTCTGCTC | -0.16
AGTAATTC | 0.318
CGCCCCCC | -0.434
TAAAATGA | 0.217
ACCAAGCG | -0.0846
GAAGAACA | 0.353
ATTAAGTA | 0.365
ATTTCCGC | 0.15
ATACCATA | 0.297
ATGCTTCA | 0.0658
ACCCACCC | 0.0336
CGTAGTCA | -0.186
ACAATCCC | 0.0235
GACAAATC | 0.24
CGTTATGC | 0.0079
CGTACTGC | -0.151
AATCACCG | -0.0481
TATGTTAA | 0.238
ATCTTTAA | 0.299
CACTCGCA | -0.00609
AGGGGAAA | 0.0237
GGGAAATA | 0.137
AGGCATAA | -0.0986
ATTAACCG | 0.295
GACTACTA | 0.122

Sequence | PBM E-score
ATTATCCG | 0.469
ACAGCCTG | -0.0521
ACTATCCC | -0.24
GCAATATA | 0.123
CCCCTTTC | -0.262
CAATTATA | 0.28
AATCGGGG | -0.125
CCATGGGA | -0.0942
ATATATCA | 0.0628
ATCTAGAC | 0.107
CAAGAACA | 0.0281
AAGGGCAG | -0.151
CGGAATTA | 0.407
TCTATTCA | 0.167
AAATATAA | 0.305
ATCTATTA | 0.327
CCGTCGAG | 0.102
GATTCTGC | 0.0635
AACCCAGT | -0.102
TAAAGGTA | 0.0512
ACTTATGA | 0.171
GAGACGCC | -0.0848
ATTTACAA | 0.31
GATTAAAA | 0.311
CCGGATCA | 0.345

Sequence | PBM E-score
TAGCTTGA | -0.0114
ATAAACAT | 0.289
ATACGCCG | -0.149
GTTAAATA | 0.278
AGATGAAA | 0.0735
AATTAAGT | 0.305
AAGTTAAG | -0.149
ACTTTATC | 0.277
ACAGGTGA | 0.0969
ATTCCACA | 0.335
AAATTATC | 0.418
AGTTTATC | 0.363
TGGAGAAA | 0.133
ATCAATTC | 0.125
CAGAGTAA | -0.0159
TACAATCA | 0.171
AAATTACC | 0.164
CTTTTGGC | -0.0369
AGCTTAGA | -0.0294
ACATGATC | 0.122
AATATTTC | 0.34
AGTGGTAG | 0.0179
ATAGCTTG | -0.0519
CCCTGCCC | -0.376
CAGCAGAC | -0.106

Sequence | PBM E-score
AGAGTAAT | 0.313
TTACCAAA | 0.235
AAAACTAA | 0.328
AGTAATAC | 0.222
AGTAATAA | 0.18
AAACTACG | 0.0517
CAGCTACA | 0.0259
GGAAATAA | 0.284
TATCCAGA | 0.158
GTGGATCA | 0.0654
TGGAAAAA | 0.458
AAGGAACA | 0.283
AAAATGAA | 0.081
AAAGTTGG | 0.0498
CATTGAAG | -0.0671
AAATGATT | 0.273
ATAATGAA | 0.331
AATTTAAT | 0.319
CCCTTACC | -0.131
AGAATAAA | 0.312
AATGATAT | 0.298
ACTGCGAA | -0.0623
ATGGAAAA | 0.32
AAAGCTTC | -0.0172
CGGAACCA | 0.141

Sequence | PBM E-score
CTAAGGGA | 0.0981
ATAGTAGC | 0.16
CACTCTTA | 0.0582
ATAGCTAT | 0.13
AAATTACT | 0.333
GAAAAAGC | 0.239
CACGAGTA | 0.0368
CAATAACA | 0.066
AAGTTTAG | 0.128
CTAATTTA | 0.257
GAGACACC | -0.216
CCTTGAAA | 0.0714
ACTTATAG | 0.0878
TCCCCTCA | -0.098
ATTCCGGG | 0.188
CCAAAATA | 0.182
TGAATTAA | 0.226
CAATATCA | 0.171
AACAATCT | 0.168
AGCGTCCA | -0.13
AAGTTATA | 0.166
ATCTTCCA | 0.249
ATAATAAA | 0.366
AACATTAA | 0.224
CACTAATA | 0.0444

Sequence | PBM E-score
GACGGAAA | 0.227
GTTAAGTA | 0.113
GACCGGTC | -0.181
ATGAAGAA | 0.126
ATGGATAA | 0.259
ACAAATAA | 0.265
CCCCTATC | -0.337
AACAATTG | 0.115
CCAAATTA | 0.269
TACGGGGA | -0.183
GATGTTCA | -0.079
TAAGTGAA | 0.293
AAACTTCG | 0.0988
TAATTATA | 0.382
AGAAGACG | 0.123
CCAGATTC | -0.16
AGTTAATG | 0.216
AGCAGAGC | -0.0843
AAACGGAA | 0.341
TGCTACAA | 0.161
AAAATTTC | 0.132
GCTGAGGA | -0.194
AGAAACCC | 0.0994
AGTTATGA | 0.0811
ATAATTTA | 0.338

Sequence | PBM E-score
AAAGTACT | 0.177
TCCCACGA | 0.0793
ATTTTCTC | 0.201
ATATCTTC | 0.218
CCGCTGCC | -0.418
GCTATATA | 0.194
ATAAGGAA | 0.0859
TGATCAAA | 0.076
GATACAAA | 0.277
ATTCTAGC | 0.0909
CTCCGGAA | 0.22
AGGAAAAA | 0.431
ATATTCCA | 0.395
ATTTACCG | 0.132
ACTGCAGC | -0.136
AATGATCA | 0.0742
GAAATCTA | 0.116
CGGTGATA | 0.178
AAACGGAC | -0.102
CTCAAGTA | 0.0799
ATCCACAC | -0.00864
ATGATTTA | 0.253
ATATTGAA | 0.189
AGTAATTG | 0.129
